MEKK2mut PB1 HTS: MEK5 binding signal on mutant MEKK2 PB1, primary screen, biochemical, multiplex bead flow cytometry, Alexa488-MEK5; percent response, % at 10 µM; Alexa488-MEK5 binding to MEKK2 mutant; AID 1530, 2009; 290,000 tested, 0.35% active; in the data active means percent response above about 24%, passing the limit was not always enough
MEKK3 PB1 HTS: modulators of MEKK3-MEK5 PB1 binding, primary screen, biochemical, wildtype MEKK3, multiplex bead flow cytometry, Alexa488-MEK5; Mitogen-activated protein kinase kinase kinase 3 (Homo sapiens), Q99759; bead-based flow cytometry, Alexa488-MEK5 binding to MEKK3; actives lie on both sides; 0 = blocked by unlabeled MEK5, 100 = vehicle; binding response (% of control), % at 10 µM; 290,000 tested, 1.4% active; AID 1529, 2009;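 active means binding response more than 3 SD above or below the average of its plate-row segment, actives on both sides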;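 further: Alexa488 bead fluorescence after subtracting the streptavidin-only scavenger bead signal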
B2AR ag: beta2AR agonists driving receptor internalization, primary screen, cell-based, FAP fluorogen, flow cytometry; Beta-2 adrenergic receptor (Homo sapiens), P07550; Am2.2-beta2AR cells; response, % (no concentration beside the values); 340,000 tested, 0.43% active;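 active means response above a set limit, near 3 SD of response in nonfluorescent compounds, cut at about 42% in these data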
Target sequence (P07550 whole entry, looked up): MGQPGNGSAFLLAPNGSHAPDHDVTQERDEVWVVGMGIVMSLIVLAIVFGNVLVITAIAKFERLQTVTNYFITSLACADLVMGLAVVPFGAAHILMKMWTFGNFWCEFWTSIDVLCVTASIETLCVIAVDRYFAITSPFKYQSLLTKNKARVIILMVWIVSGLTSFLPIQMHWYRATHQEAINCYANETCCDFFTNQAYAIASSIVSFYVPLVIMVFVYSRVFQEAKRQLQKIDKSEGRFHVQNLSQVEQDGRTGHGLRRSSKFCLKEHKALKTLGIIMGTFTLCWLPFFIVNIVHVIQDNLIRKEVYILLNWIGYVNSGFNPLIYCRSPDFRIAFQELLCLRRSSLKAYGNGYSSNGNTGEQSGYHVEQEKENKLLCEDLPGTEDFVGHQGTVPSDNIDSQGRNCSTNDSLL
GRK2 inh: compounds blocking aptamer binding on GRK2 – biochemical, human GRK2, bead flow cytometry, HTS, primary screen; AID 488847, 2010; 330,000 tested, 0.59% active; FAM-aptamer displacement from GRK2; inhibition of aptamer binding, % at 10 µM;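 active means inhibition of aptamer binding above 40%, roughly 3 SD of noise, on plates passing a quality check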;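 further: median bead fluorescence of bound FAM aptamer so fluorescent compounds give negative values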
MEKK2 WT-MEK5: modulators of MEK5 binding to wildtype MEKK2, primary screen, biochemical, multiplex bead flow cytometry, Alexa488-MEK5; 290,000 tested, 1.1% active; Mitogen-activated protein kinase kinase kinase 2 (Homo sapiens), Q9Y2U5; AID 1531, 2009; Alexa488-MEK5 binding to MEKK2 WT; actives lie on both sides; binding response (% of control), % at 10 µM; in the data active means binding response below about 67% or above about 130%
GRK2 inh confirm: GRK2 aptamer-displacing inhibitors, retest, confirmation, biochemical, cherry pick 1, bead flow cytometry. 2,000 tested, 4% active. aptamer displacement, % at 10 µM. bead-bound GRK2, FAM-aptamer displacement. shares compounds with GRK2 inh;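 active means aptamer displacement above 40%, near three times the noise of non-fluorescent compounds, on plates passing quality checks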;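 further: negative values mostly reflect intrinsic compound fluorescence rather than true enhancement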
Aptamer quench SP: quenches fluorescent RNA aptamer, GRK2 hit artifact; shares compounds with GRK2 inh; Carboxyfluorescein RNA aptamer on beads, flow cytometry quenching; active compounds read low; fluorescence response (% of DMSO), % at 10 µM; 2,000 tested, under 10 active; AID 504580;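 active means compounds that quench the bead-bound fluorescent RNA probe, cutting fluorescence to under half of the solvent control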;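 further: counterscreen run without GRK2 so only probe quenching by compound is measured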
GRK2 CP2: GRK2 aptamer-displacing inhibitors, hit retest, confirmation, biochemical, cherry pick 2, bead flow cytometry; 360 tested, under 10 active; bead-bound GRK2, FAM-aptamer displacement; shares compounds with GRK2 inh; inhibition of aptamer binding, % at 10 µM;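 active means inhibition of aptamer binding above 40%, about triple the noise seen with nonglowing compounds, on plates passing quality control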;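 further: negative values mostly come from compounds that fluoresce themselves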
FAM quench SP: counter-screen for GRK2 binding hits: quenchers of fluorescent RNA aptamer; shares compounds with GRK2 inh; carboxyfluorescein RNA aptamer beads, flow cytometry quenching; active compounds read low; fluorescence response vs DMSO, % at 10 µM; 360 tested, under 10 active; AID 588494;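 active means response vs DMSO under 50%, meaning signal dropped by over half, treated as fluorescence quencher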;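 further: labelled aptamer on streptavidin beads without GRK2 as a quench counter-screen; 100% = bead fluorescence of DMSO wells and lower means quenching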
Active calls of the source: *. The list is not random: actives were taken first. Their share in the collection is about 2.9%.

What do the screens show for `CC1CN(C(=O)COC(=O)Cc2ccc(Cl)cc2)CC(C)O1` (configuration not stated)?
B2AR ag: -2; GRK2 inh: 3

How did Nc1ccc2nc(-c3cccc(-c4nc5ccc(N)cc5[nH]4)c3)[nH]c2c1 do in these assays?
MEKK2mut PB1 HTS: 4; MEKK3 PB1 HTS: 97; B2AR ag: 15; GRK2 inh: 99*; MEKK2 WT-MEK5: 107; GRK2 inh confirm: -53; Aptamer quench SP: 90

What do the screens show for `COc1ccc(OCCOCCN2CCOCC2)cc1`?
MEKK2mut PB1 HTS: -7; MEKK3 PB1 HTS: 91; B2AR ag: 8; GRK2 inh: 56*; MEKK2 WT-MEK5: 94; GRK2 inh confirm: 1; Aptamer quench SP: 99

How did COC(CNC(=O)CCc1c(C)nc2c(c(C)nn2-c2ccc(C)cc2)c1C)OC do in these assays?
MEKK2mut PB1 HTS: 6; MEKK3 PB1 HTS: 108; B2AR ag: -2; GRK2 inh: 1; MEKK2 WT-MEK5: 108

How did Cc1noc(C)c1NC(=O)N(C)C[C@H]1Oc2ccc(NC(=O)Cn3cnnn3)cc2C(=O)N([C@H](C)CO)C[C@@H]1C do in these assays?
B2AR ag: -1; GRK2 inh: 0

Results for Cc1ccc(NC(=O)c2cc(-c3ccc(F)cc3)on2)cc1C ?
MEKK2mut PB1 HTS: 3; MEKK3 PB1 HTS: 102; B2AR ag: 1; GRK2 inh: 5; MEKK2 WT-MEK5: 104

How did Cc1nnc(SCC(=O)c2c(N)n(C3CC3)c(=O)[nH]c2=O)n1-c1ccccc1 do in these assays?
B2AR ag: -5; GRK2 inh: 3

How did CCOc1ccc(CCNC(=O)Cn2ncn3nc(-c4ccc(OC)cc4)cc3c2=O)cc1OCC do in these assays?
MEKK2mut PB1 HTS: 3; MEKK3 PB1 HTS: 102; B2AR ag: 0; GRK2 inh: 0; MEKK2 WT-MEK5: 100

What do the screens show for `CCN(CC)c1nc(-c2ccc(C(=O)NN)cc2)nc(-c2ccc(C(=O)NN)cc2)n1`?
MEKK2mut PB1 HTS: 8; MEKK3 PB1 HTS: 108; B2AR ag: -17; GRK2 inh: 2; MEKK2 WT-MEK5: 106

How did COCc1cc(C)nc(N/N=C/c2ccc(Cl)c(Cl)c2)c1C#N do in these assays?
MEKK2mut PB1 HTS: -1; MEKK3 PB1 HTS: 98; B2AR ag: 5; GRK2 inh: 85*; MEKK2 WT-MEK5: 101; GRK2 inh confirm: 2; Aptamer quench SP: 101

Results for CCNC(=S)/C(=C(/[O-])c1ccc([N+](=O)[O-])cc1)[n+]1ccccc1 ?
MEKK2mut PB1 HTS: 3; MEKK3 PB1 HTS: 103; B2AR ag: 1; GRK2 inh: 7; MEKK2 WT-MEK5: 103

Results for CCC(C)(C)NC(=O)C(c1ccccc1)N(C(=O)c1csnn1)C1CC1 (configuration not stated) ?
MEKK2mut PB1 HTS: 4; MEKK3 PB1 HTS: 79; B2AR ag: -2; GRK2 inh: 60*; MEKK2 WT-MEK5: 105; GRK2 inh confirm: -1; Aptamer quench SP: 99

Results for O=C(CNC(=O)c1ccccc1F)N/N=C/c1ccc2c(c1)OCO2 ?
MEKK2mut PB1 HTS: 2; MEKK3 PB1 HTS: 99; B2AR ag: -4; GRK2 inh: 82*; MEKK2 WT-MEK5: 99; GRK2 inh confirm: -2; Aptamer quench SP: 101

What do the screens show for `COc1ccc2nc(NC(=O)CSc3nnnn3C3CCCCC3)sc2c1`?
MEKK2mut PB1 HTS: -1; MEKK3 PB1 HTS: 101; B2AR ag: 1; GRK2 inh: 51*; MEKK2 WT-MEK5: 99; GRK2 inh confirm: -3; Aptamer quench SP: 101

What do the screens show for `CCCc1cc(=O)oc2c(CN3CCN(C)CC3)c(O)ccc12`?
MEKK2mut PB1 HTS: 5; MEKK3 PB1 HTS: 103; B2AR ag: -3; GRK2 inh: 51*; MEKK2 WT-MEK5: 107; GRK2 inh confirm: 0; Aptamer quench SP: 98

What do the screens show for `COc1ccc(NC(=O)CSc2n[nH]c(C)c2[N+](=O)[O-])cc1`?
MEKK2mut PB1 HTS: -3; MEKK3 PB1 HTS: 95; B2AR ag: -1; GRK2 inh: 0; MEKK2 WT-MEK5: 91

What do the screens show for `Cc1ccccc1-c1nc(CN2CCCC(C(=O)NCc3cccnc3)C2)c(C)o1` (configuration not stated)?
MEKK2mut PB1 HTS: 2; MEKK3 PB1 HTS: 100; B2AR ag: 1; GRK2 inh: 0; MEKK2 WT-MEK5: 103; GRK2 inh confirm: 1; Aptamer quench SP: 108

How did CCCOc1ccccc1N1C(=O)CC(N(O)c2ccccc2)C1=O (configuration not stated) do in these assays?
MEKK2mut PB1 HTS: -16; MEKK3 PB1 HTS: 83; B2AR ag: 7; GRK2 inh: 49*; MEKK2 WT-MEK5: 86; GRK2 inh confirm: 1; Aptamer quench SP: 124

How did O=C(CSc1nc2ccccc2[nH]1)Nc1ccc2c(c1)OCCO2 do in these assays?
MEKK2mut PB1 HTS: 0; MEKK3 PB1 HTS: 104; B2AR ag: -3; GRK2 inh: 0; MEKK2 WT-MEK5: 99; GRK2 CP2: -49; FAM quench SP: 100

How did COCCCNC(=O)c1cc(Sc2nnc(C)s2)nc2ccccc12 do in these assays?
MEKK2mut PB1 HTS: -5; MEKK3 PB1 HTS: 91; B2AR ag: -10; GRK2 inh: 0; MEKK2 WT-MEK5: 89

Results for COc1ccc(CCNC(=O)CS(=O)(=O)Cc2nc(-c3ccccc3Cl)oc2C)cc1OC ?
MEKK2mut PB1 HTS: 2; MEKK3 PB1 HTS: 101; B2AR ag: -2; GRK2 inh: 66*; MEKK2 WT-MEK5: 103; GRK2 inh confirm: 1; Aptamer quench SP: 96; GRK2 CP2: -21; FAM quench SP: 103

How did Cc1ccc2sc(C)[n+](CCO)c2c1 do in these assays?
MEKK2mut PB1 HTS: -2; MEKK3 PB1 HTS: 99; B2AR ag: -3; GRK2 inh: 100*; MEKK2 WT-MEK5: 100; GRK2 inh confirm: -2; Aptamer quench SP: 97

How did COc1ccc(C(=O)Nc2cccc(C(=O)NCc3ccccc3)c2)cc1 do in these assays?
MEKK2mut PB1 HTS: -1; MEKK3 PB1 HTS: 99; B2AR ag: 3; GRK2 inh: 0; MEKK2 WT-MEK5: 98; GRK2 inh confirm: 2; Aptamer quench SP: 100

What do the screens show for `CC(=O)NCc1ccc(C(=O)COC(=O)COc2ccc(Cl)c(C)c2)s1`?
B2AR ag: -1; GRK2 inh: 1

What do the screens show for `CN(CC(=O)Nc1ccccc1C(F)(F)F)C(=O)c1ccc2c(=O)n3c(nc2c1)CCC3`?
B2AR ag: -4; GRK2 inh: 0

Results for O=C(Cn1nnc(-c2ccccc2)n1)NCC(=O)Nc1ccc(F)c(F)c1F ?
B2AR ag: -3; GRK2 inh: 0; GRK2 inh confirm: 0; Aptamer quench SP: 97

Results for COc1cc(C2=CCN(C(C)=O)CC2)ccc1OC(C)=O ?
MEKK2mut PB1 HTS: -1; MEKK3 PB1 HTS: 102; B2AR ag: 3; GRK2 inh: 0; MEKK2 WT-MEK5: 99

Screens from PubChem.
